# Several values for one entry are separate records, joined by “and”; a condition that tells them apart may be missing. Identical values can stand only once. Counter-ions that a name gives are not always drawn. ± gives the standard deviation of the averaged measurements. Whole data set: some 1,600 compounds, median “mitochondrial oxygen consumption rate normalised to cell number, Z score over the library” near 0.065, cut for the lowest 2% near -2.2. What follows is part of a selection rich in the lowest values, with near analogues and random picks from the rest.
# Tested on: FaDu
# Assay: mitochondrial oxygen consumption rate normalised to cell number, Z score over the library; higher = higher oxygen consumption (negative = OCR reduction)
# Conditions: treatment time 24 h; assay medium: 5 mM galactose, 5 mM pyruvate, 4 mM glutamine; 10 µM
# Method: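 Primary screen: FaDu cells were incubated 24 h with Pharmakon 1600 / TDI oncology set compounds at 2 or 10 uM. Mitochondrial-specific OCR (basal minus 2 uM antimycin A) was measured on a Seahorse XF96 in assay medium with 5 mM galactose, 5 mM pyruvate and 4 mM glutamine, then corrected for Hoechst cell number and expressed as a Z score […]. Compounds that cut cell number by >66% were excluded. Two repeats.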
row,Structure (SMILES),mitochondrial oxygen consumption rate normalised
1,CCCCCCCC/C=C\CCCCCCCC(=O)O.NCCO,-0.00915 ± 0.76
2,CC[C@H]1OC(=O)[C@H](C)[C@@H](O[C@H]2C[C@@](C)(OC)[C@@H](O)[C@H](C)O2)[C@H](C)[C@@H](O[C@@H]2O[C@H](C)C[C@H](N(C)C)[C@H]2O)[C@](C)(O)C[C@@H](C)[C@@H]2N[C@@H](COCCOC)O[C@H]([C@H]2C)[C@]1(C)O,-0.149 ± 0.29
3,CCc1c2c(nc3ccc(OC(=O)N4CCC(N5CCCCC5)CC4)cc13)-c1cc3c(c(=O)n1C2)COC(=O)[C@]3(O)CC,-1.11 and -2.18
4,CC[C@@]1(O)C(=O)OCc2c1cc1n(c2=O)Cc2cc3c(CN(C)C)c(O)ccc3nc2-1,-4.46 ± 0.19
5,CNC(=O)c1cc(Oc2ccc(NC(=O)Nc3ccc(Cl)c(C(F)(F)F)c3)cc2)ccn1,-2.31 ± 0.25
6,C#C[C@]1(OC(C)=O)CC[C@H]2[C@@H]3CCC4=CC(=NO)CC[C@@H]4[C@H]3CC[C@@]21CC (mixture of isomers),1.1 ± 0.091
7,CC(C)(C)CC(=O)OCC(=O)[C@@]1(O)CC[C@H]2[C@@H]3CCC4=CC(=O)C=C[C@]4(C)[C@H]3[C@@H](O)C[C@@]21C,-0.63 ± 0.68
8,COc1cc([C@@H]2c3cc4c(cc3[C@@H](O[C@@H]3O[C@@H]5CO[C@@H](C)O[C@H]5[C@H](O)[C@H]3O)[C@H]3COC(=O)[C@H]23)OCO4)cc(OC)c1O,-1.53 ± 0.61
9,COc1cc([C@@H]2c3cc4c(cc3[C@@H](O[C@@H]3O[C@@H]5CO[C@@H](c6cccs6)O[C@H]5[C@H](O)[C@H]3O)[C@H]3COC(=O)[C@H]23)OCO4)cc(OC)c1O,-3.75 ± 0.66
10,COc1cc([C@@H]2c3cc4c(cc3[C@@H](O[C@@H]3O[C@@H]5CO[C@@H](C)O[C@H]5[C@H](O)[C@H]3O)[C@H]3COC(=O)[C@H]23)OCO4)cc(OC)c1O [Etoposide],-0.0499 ± 0.023
11,Nc1ccc2cc3ccc(N)cc3nc2c1,-2.55 ± 0.27
12,Nc1c2ccccc2nc2ccccc12,-1.9 ± 0.35
13,Cc1ccc2c(Br)cc(Br)c(OC(=O)c3ccccc3)c2n1,-2.31 ± 0.47
14,O=C(OOC(=O)c1ccccc1)c1ccccc1,0.517 ± 0.52
15,O=C(Oc1cccc2cccnc12)c1ccccc1,-0.0234 ± 0.66
16,CCCCCCCCCCCCCCCC[N+](C)(C)CCN(Cc1ccc(OC)cc1)c1ncccn1,-2.13 ± 0.31
17,CO/N=C1\C[C@]2(C[C@@H]3C[C@@H](C/C=C(\C)C[C@@H](C)/C=C/C=C4\CO[C@@H]5[C@H](O)C(C)=C[C@@H](C(=O)O3)[C@]45O)O2)O[C@H](/C(C)=C/C(C)C)[C@H]1C,-0.513 ± 0.34
18,Cc1cccc(C)c1NC(=O)c1ccccc1C(=O)O,-0.418 ± 1.1
19,CCCCC(CC)CCC(CC(C)C)OS(=O)(=O)O (configuration not stated),0.745 ± 1.4
20,O.O.O=C([O-])CN(CCN(CC(=O)[O-])CC(=O)O)CC(=O)O.[Na+].[Na+],1.52 ± 0.75
21,CC1(C)S[C@@H]2[C@H](NC(=O)Cc3ccccc3)C(=O)N2[C@H]1C(=O)O,-0.601 ± 0.075
22,COC(=O)Nc1nc2cc(C(=O)c3ccc(F)cc3)ccc2[nH]1,0.265 ± 0.4

row,Structure (SMILES),mitochondrial oxygen consumption rate normalised
1,CC(C)(C)NC[C@H](O)c1ccc(O)c(CO)c1,0.0168 ± 0.31
2,C[n+]1c2cc(N)ccc2cc2ccc(N)cc21,-4.5 ± 0.35
3,C=CCCCCCCCCC(=O)O,1.2 ± 0.61
4,Cc1c(C)c2c(c(C)c1O)CCC(C)(CCCC(C)CCCC(C)CCCC(C)C)O2 (stereo not drawn) [alpha-TOCHOPHEROL],-0.681 ± 0.38
5,CC(=O)OCC(=O)[C@@]12OC(C)(C)O[C@@H]1C[C@H]1[C@@H]3C[C@H](F)C4=CC(=O)C=C[C@]4(C)[C@@]3(F)[C@@H](O)C[C@@]12C,0.605 ± 0.52
6,CN[C@H]1CC[C@@H](c2ccc(Cl)c(Cl)c2)c2ccccc21,-0.618 ± 0.057
7,OC[C@H]1O[C@@H](n2cnc3c2N=CNC[C@H]3O)C[C@@H]1O [Pentostatin],0.38 ± 0.31
8,C[C@@H]1O[C@@H]1P(=O)(O)O,0.794 ± 0.12
9,C=CCNC(N)=S,0.218 ± 1.4
10,Oc1c(Br)cc(Br)c2cccnc12,-1.77 ± 0.19
11,CCOc1ccc2nc(S(N)(=O)=O)sc2c1,-0.459 ± 0.36
12,CCOc1ccc2nc3cc(N)ccc3c(N)c2c1,-3.35 ± 0.25
13,CN(Cc1cc(Br)cc(Br)c1N)C1CCCCC1,0.728 ± 0.24
14,NNCCc1ccccc1,-0.3 ± 0.16
15,CO[C@H]1/C=C/O[C@@]2(C)Oc3c(C)c(O)c4c(O)c(c5c(nc6cc(C)ccn65)c4c3C2=O)NC(=O)/C(C)=C\C=C\[C@H](C)[C@H](O)[C@@H](C)[C@@H](O)[C@@H](C)[C@H](OC(C)=O)[C@@H]1C,0.795 ± 0.38
16,Cc1ccc(Nc2nccc(N(C)c3ccc4c(C)n(C)nc4c3)n2)cc1S(N)(=O)=O [Pazopanib HCl],-0.379 ± 0.45
17,OCC(S)CS (configuration not stated),-0.239 ± 0.68
18,CCCCOc1ccc(C(=O)CCN2CCCCC2)cc1,-0.0802 ± 0.69
19,N=C(N)c1ccc(OCCCCCOc2ccc(C(=N)N)cc2)cc1,-3.01 ± 0.078
20,N=C(N)c1ccc(N=NNc2ccc(C(=N)N)cc2)cc1,-0.185 ± 0.46
21,CC1CCN(CCCC(=O)c2ccc(F)cc2)CC1,-0.602 ± 0.36
22,CCCCC/C=C/CCC(=O)N[C@H]1[C@H](Oc2c3cc4cc2Oc2ccc(cc2Cl)[C@@H](O[C@@H]2O[C@H](CO)[C@@H](O)[C@H](O)[C@H]2NC(C)=O)[C@@H]2NC(=O)[C@H](NC(=O)[C@@H]4NC(=O)[C@H]4NC(=O)C(Cc5ccc(c(Cl)c5)O3)NC(=O)[C@H](N)c3ccc(O)c(c3)Oc3cc(O)cc4c3)c3ccc(O)c(c3)-c3c(OC4O[C@H](CO)[C@@H](O)[C@H](O)[C@@H]4O)cc(O)cc3[C@@H](C(=O)O)NC2=O)O[C@H](CO)[C@@H](O)[C@@H]1O (some centres not stated) [TEICOPLANIN [A(2-1) shown]],1.41 ± 0.64

row,Structure (SMILES),mitochondrial oxygen consumption rate normalised
1,COCCCOc1cc(C[C@@H](C[C@H](N)[C@@H](O)C[C@H](C(=O)NCC(C)(C)C(N)=O)C(C)C)C(C)C)ccc1OC,0.624 ± 0.066
2,Nc1ncnc2c1ncn2[C@@H]1O[C@H](CO)[C@@H](O)[C@@H]1O,0.868 ± 0.46
3,Cc1ccccc1N1C(=O)c2cc(S(N)(=O)=O)c(Cl)cc2NC1C (configuration not stated),0.24 ± 0.2
4,CCCSc1ccc2[nH]c(NC(=O)OC)nc2c1,0.883 ± 0.12
5,O=C1c2c(O)cc(CO)cc2C(OC2OC(CO)C(O)C(O)C2O)c2cccc(OC3OC(CO)C(O)C(O)C3O)c21 (configuration not stated) [CASANTHRANOL [cascaroside A shown]],-0.942 ± 0.28
6,C[C@H](Cn1cnc2c(N)ncnc21)OCP(=O)(O)O,0.449 ± 0.26
7,CCC1=C(C)CN(C(=O)NCCc2ccc(S(=O)(=O)NC(=O)N[C@H]3CC[C@H](C)CC3)cc2)C1=O,0.0168 ± 0.78
8,Cc1c(-c2cnccn2)ssc1=S,-0.416 ± 0.25
9,Cc1nccnc1N1CCCCC1,0.47 ± 0.26
10,CC(=O)NC(Cc1ccccc1)C(=O)O (configuration not stated),0.121 ± 0.33
11,C[Se]CC[C@H](N)C(=O)O,0.623 ± 0.23
12,CC(=O)OCC(=O)[C@@]1(O)[C@H](OC(C)=O)C[C@H]2[C@@H]3CCC4=CC(=O)C=C[C@]4(C)[C@@]3(F)[C@@H](O)C[C@@]21C,0.894 ± 0.33
13,CS(=O)(=O)CCNCc1ccc(-c2ccc3ncnc(Nc4ccc(OCc5cccc(F)c5)c(Cl)c4)c3c2)o1 [Lapatinib Ditosylate],-0.0282 ± 1.2
14,O.O.O.O.O=C([O-])CC(O)(CC(=O)[O-])C(=O)[O-].[Li+].[Li+].[Li+],-0.228 ± 1.6
15,CC1(C)[C@H](C(=O)O)N2C(=O)C[C@H]2S1(=O)=O,0.32 ± 0.83
16,CCCCCCc1ccc(O)cc1O.Nc1c2ccccc2nc2ccccc12,-2.93 ± 0.2
17,CCCCCCc1ccc(O)cc1O,0.48 ± 0.24
18,Nc1c2c(nc3ccccc13)CCCC2,1.05 ± 0.93
19,O=C(O)c1cc(-c2ccccc2)nc2ccccc12,0.349 ± 0.05
20,O=C(Nc1cc(Cl)cc(Cl)c1O)c1c(O)c(Cl)cc(Cl)c1Cl,1.06 ± 0.89
21,Oc1c(Cl)cc(Cl)c(Cl)c1Cc1c(O)c(Cl)cc(Cl)c1Cl,-6.031 ± 0.028
22,Oc1c(Cl)cc(Cl)cc1Sc1cc(Cl)cc(Cl)c1O,6.804 ± 0.06

row,Structure (SMILES),mitochondrial oxygen consumption rate normalised
1,O=C(NCc1ccccc1)OCCO,1.42 ± 0.86
2,CCCCC(CC)COc1ccc(-c2nc(-c3ccc(OC)cc3)nc(-c3ccc(OCC(CC)CCCC)cc3O)n2)c(O)c1 (configuration not stated),0.282 ± 0.45
3,Cc1ccccc1OCC(O)CO (configuration not stated),-0.432 ± 0.61
4,O=C1C(O)=C(O)C(=O)C(O)=C1O,0.611 ± 0.72
5,Cc1oc(=O)oc1CN1CCN(c2cc3c(cc2F)c(=O)c(C(=O)O)c2n3C(C)S2)CC1 (configuration not stated),0.0314 ± 0.4
6,NC(=O)CCCCC1CCSS1 (configuration not stated),1.43 ± 0.3
7,CCN[C@@H]1C[C@H](N)[C@@H](O[C@H]2OC(CN)=CC[C@H]2N)[C@H](O)[C@H]1O[C@H]1OC[C@](C)(O)[C@H](NC)[C@H]1O,1.16 ± 0.38
8,O=C1/C(=C/c2cccs2)CCC/C1=C\c1cccs1,0.0645 ± 0.73
9,CC(C)n1c(/C=C/C(O)CC(O)CC(=O)O)c(-c2ccc(F)cc2)c2ccccc21 (configuration not stated),-1.03 ± 0.072
10,CC(=O)[C@@]1(O)CC[C@H]2[C@@H]3C=C(Cl)C4=CC(=O)[C@@H]5C[C@@H]5[C@]4(C)[C@H]3CC[C@@]21C,-0.129 ± 1.6
11,Cc1cc(/C=C/c2ccc3cc(N(C)C)ccc3[n+]2C)c(C)n1-c1ccccc1,-5.57 ± 0.19
12,COc1cc2/c(=N/c3ccc(Br)cc3F)nc[nH]c2cc1OCC1CCN(C)CC1 [vandetanib],0.909 ± 1.7
13,CCN(CC)C(=O)c1cccnc1,-0.362 ± 0.74
14,OCc1ccccc1O[C@@H]1O[C@H](CO)[C@@H](O)[C@H](O)[C@H]1O,0.956 ± 0.64
15,O=C(c1ccc(OCCN2CCCCC2)cc1)c1c(-c2ccc(O)cc2)sc2cc(O)ccc12,-0.0851 ± 0.4
16,O=C(c1ccc(OCCN2CCCCC2)cc1)c1c(-c2ccc(O)cc2)sc2cc(O)ccc12 [Raloxifene HCl],-0.567 ± 1.1
17,COc1ccc(-n2nc(CCC(=O)N(C)O)cc2-c2ccc(Cl)cc2)cc1,-0.88 ± 0.44
18,FC(F)(Cl)C(F)(F)Cl,0.262 ± 0.59
19,CC12CCC(CC1=O)C2(C)C (configuration not stated),0.477 ± 0.051
20,C/C(=C\c1csc(C)n1)[C@@H]1C[C@@H]2O[C@]2(C)CCC[C@H](C)[C@H](O)[C@@H](C)C(=O)C(C)(C)[C@@H](O)CC(=O)N1 [Ixabepilone],-0.637 ± 0.14
21,OC[C@H]1O[C@@H](O[C@@H]2[C@@H](CO)OC(O)(CO)[C@H]2O)[C@H](O)[C@@H](O)[C@H]1O (mixture of isomers),1.09 ± 0.68
